The source made the active and inactive calls. Calls follow the shape of the dose curve; as a rule, active = well fitted curve in the direction sought with a large enough effect; inconclusive = small, poorly fitted or top-dose-only effect, or effect the other way, or another doubt; inactive = no such curve, though single readings can be large or run the other way.

The experiment can be described thus: Inducers of the Endoplasmic Reticulum Stress Response (ERSR) in human glioma: Validation (AID 504836). Also: 0% is about no effect. The following applies: human glioma cells, ER stress response reporter; series mostly up to 38.3 µM; activation: at the top concentration. From the text: Primary protein unfolding takes place for many diseases, including diabetes and hypoxia, , and triggers a reaction in the cells called ER stress response (ERSR). ). ERSR is designed as a repair mechanism, but ultimately leads to cell death via apoptosis if conditions triggering protein unfolding persist (1). The molecular clue to ERSR activation is the enhancement of the expression of key molecular chaperones, including the glucose regulated protein (GRP) 78. GRP78 is the main sensor for protein folding and the main actuator of the ERSR.
In a collaboration between the Southern Research Institute and the NIH Chemical Genomics Center, a cell based screen was developed that reliably uses GRP78 as a sensor to identify small molecules as inducers of ERSR. In resting conditions, GRP78 binds proteins and acts as a natural repressor. Once unfolded proteins are present in the ER, GRP78 releases some of the repressors and binds to the unfolded proteins. The release of the repressors executes the ERSR program. Using a human glioma cell line in a miniaturized, luminescent format, a high-throughput screen was developed to identify actuators of the ERSR.
(1) Soboloff, J. and S. A. Berger (2002). "Sustained ER Ca2+ depletion suppresses protein synthesis and induces activation-enhanced cell death in mast cells." J Biol Chem 277(16): 13812-20.
NIH Chemical Genomics Center [NCGC]
NIH Molecular Libraries Probe Centers Network [MLPCN]
Assay Submitter (PI): Maurizio Grimaldi, Southern Research Institute
Stable transfected human glioma cell line, U87-MG, are dispensed at density 1000 cells/well into Greiner white solid bottom 1536-well assay plates. Compounds are transferred via Kalypsys pin tool equipped with 1536-pin array (10nl slotted pins, V&P Scientific, San Diego, CA). The assay plates will be incubated for 16 hours and developed by adding appropriate quantities of the Promega Bright Glo reagent. The plates will be incubated at room temperature for 10 minutes prior to being transferred into a ViewLux high-throughput CCD imager (PerkinElmer), wherein end-point measurements of luminescence are acquired.
As for `C1COC(NC(C2CC2)C2CC2)=N1`, the “activation” value is -5.11% (inactive).

With `CC(=O)OCC(=O)[C@@]1(O)CC[C@H]2[C@@H]3CCC4=CC(=O)CC[C@]4(C)[C@H]3C(=O)C[C@@]21C`, the “activation” value was 1.53% (inactive).

As for `O=C1NCC2(CCN(CCc3ccccc3)CC2)O1`, the “activation” value is -1.8% (inactive).

As for `Cc1ncsc1CCCl`, the “activation” value was -1.25% (inactive).

Consider `CCCCCCCC/C=C\CCCCCCCC(=O)NCc1ccc(O)c(OC)c1`, for which the “activation” value was 0.188% (inactive).

Take `NC(N)=Nc1nc(CSCC/C(N)=N/S(N)(=O)=O)cs1`: the “activation” value was -2.47% (inactive).

For the molecule `CCCCCN(C)CCC(O)(P(=O)(O)O)P(=O)(O)O`, the “activation” value was -4.53% (inactive).

With `CCN1CCC[C@H]1CNC(=O)c1c(O)c(Cl)cc(Cl)c1OC`, the “activation” value is -0.76% (inactive).

Take `CCN(Cc1ccncc1)C(=O)C(CO)c1ccccc1` (stereo not given): the “activation” value is 5.03% (inactive).

With `Cc1nc2ccccn2c(=O)c1CCN1CCC(C(=O)c2ccc(F)cc2)CC1`, the “activation” value was -0.871% (inactive).

With `O=P1(N(CCCl)CCCl)NCCCO1` (stereo not given), the “activation” value is -3.45% (inactive).

Take `Cc1nc2c([nH]1)c(=O)n(C)c(=O)n2Cc1ccco1`: the “activation” value was 0.44% (inactive).

In the case of `C=C(C)[C@H]1CN[C@H](C(=O)O)[C@H]1CC(=O)O`, the “activation” value was 0.701% (inactive).

With `C=CC(N)CCC(=O)O` (stereo not given), the “activation” value is -3.31% (inactive).

In the case of `CC(CCc1ccccc1)NCC(O)c1ccc(O)c(C(N)=O)c1` (stereo not given), the “activation” value is -1.24% (inactive).

With `CC(NC(C)(C)C)C(=O)c1cccc(Cl)c1` (stereo not given), the “activation” value is -0.814% (inactive).

`COc1ccc2cc([C@H](C)C(=O)O)ccc2c1`: the “activation” value is -4.06% (inactive).

As for `C[C@@H](O)[C@H]1C(=O)N2C(C(=O)O)=C(SCCN=CN)C[C@H]12`, the “activation” value was -1.86% (inactive).

Turning to `CNC[C@H](O)c1cccc(O)c1`, the “activation” value was -2.53% (inactive).

For `O=c1[nH]cnc2[nH]ncc12`, the “activation” value is -2.7% (inactive).

As for `CCCCC/C=C\C/C=C\C/C=C\C/C=C\CCCC(=O)NCC(=O)O`, the “activation” value is -3.42% (inactive).

For `Nc1nc2ccc(OC(F)(F)F)cc2s1`, the “activation” value was -3.72% (inactive).

In the case of `CCCCCCCCCCCCCCCC(=O)NCCO`, the “activation” value is -1.91% (inactive).

As to `CN1CCN(CC(=O)N2c3ccccc3C(=O)Nc3cccnc32)CC1`, the “activation” value is 0.906% (inactive).

Consider `CC(C)c1cccc(C(C)C)c1O`, for which the “activation” value is -2.12% (inactive).

In the case of `O=c1[nH]c(=O)n([C@H]2C[C@H](O)[C@@H](CO)O2)cc1Br`, the “activation” value was -4.26% (inactive).

On to `O=C(O)CCCc1ccc(N(CCCl)CCCl)cc1`, for which the “activation” value is -4.47% (inactive).

Consider `CC(C)(C)NC[C@H](O)COc1nsnc1N1CCOCC1`, for which the “activation” value was -4.42% (inactive).

As to `Nc1ccc(S(=O)(=O)Nc2ccnn2-c2ccccc2)cc1`, the “activation” value was -2.81% (inactive).

For the molecule `Cn1c(=O)c2[nH]cnc2n(C)c1=O`, the “activation” value is -0.235% (inactive).

For `OCCN1CCN(CC/C=C2/c3ccccc3Sc3ccc(C(F)(F)F)cc32)CC1`, the “activation” value was -4.59% (inactive).

In the case of `CC(C)(C)NCC(O)c1ccccc1Cl` (stereo not given), the “activation” value was 1.48% (inactive).

With `CC(C)C(=O)c1c(C(C)C)nn2ccccc12`, the “activation” value was -1.23% (inactive).

For the molecule `CCC1(c2ccc(N)cc2)CCC(=O)NC1=O` (stereo not given), the “activation” value was -0.661% (inactive).

With `CC(C)NCC(O)c1cc(O)cc(O)c1` (stereo not given), the “activation” value was 0.82% (inactive).

As for `CCN1CCC[C@H]1CNC(=O)c1cc(S(N)(=O)=O)ccc1OC`, the “activation” value was -3.06% (inactive).

As to `CC(=O)Oc1cc(C(C)C)c(OCCN(C)C)cc1C`, the “activation” value was -2.7% (inactive).

With `O=c1[nH]oc2c1CCNC2`, the “activation” value was 1.52% (inactive).

Take `CCN(CC)C(=O)c1ccc(O)c(OC)c1`: the “activation” value was -3.7% (inactive).

In the case of `NC(=O)c1ncn([C@@H]2O[C@H](CO)[C@@H](O)[C@H]2O)c1O`, the “activation” value is -1.2% (inactive).

The values above are taken from PubChem BioAssay (NCATS).
